# Screening data deposited in PubChem by several laboratories.
# HNF4A DNA FP: change in binding of human HNF4 alpha to DNA | P41235 | HNF4a-FITC DNA binding, fluorescence polarization, 1 h | activity change, % at 10 µM | actives 0.3% (n = 360,000) | AID 1224865; in the data active = activity change above about 30%, passing the limit was not always enough
# PHOSPHO1 block: blocks human PHOSPHO1 phosphatase activity | inhibition, % at 13.3 µM | Q8TCT1 | actives 1.1% (n = 290,000) | recombinant PHOSPHO1, absorbance phosphatase assay; in the data active = inhibition above about 60%
# Target sequence (Q8TCT1 whole entry, looked up): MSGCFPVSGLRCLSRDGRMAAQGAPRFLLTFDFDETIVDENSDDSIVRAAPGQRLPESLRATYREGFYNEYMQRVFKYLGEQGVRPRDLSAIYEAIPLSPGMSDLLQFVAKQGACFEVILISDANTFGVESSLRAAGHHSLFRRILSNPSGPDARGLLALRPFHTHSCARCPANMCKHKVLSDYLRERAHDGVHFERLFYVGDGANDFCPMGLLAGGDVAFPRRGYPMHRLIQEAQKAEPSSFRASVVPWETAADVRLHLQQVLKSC
# TPT1 inh: C. albicans TPT1 enzyme inhibition; actives 0.81% (n = 300,000); inhibition, % at 5 µM; recombinant caTPT1, FP RNA substrate dephosphorylation; AID 1962;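 active = inhibition above the mean of all tested compounds plus 3 SD, set per screening campaign, cut at about 24% in these data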;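 note: plate controls were DMSO alone for no effect and ferristatin control at 100 nM for full effect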
# Rpn11 inh: Rpn11 (human) deubiquitinase inhibition; O00487; inhibition, % at 20 µM; actives 0.59% (n = 360,000); AID 588493; human 26S proteasome, Ub4-pepOG fluorescence polarization; 20S core pre-blocked with epoxomicin;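 active = inhibition at 20 µM, scaled to each plate's controls, above about 33%, limit read from the data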
# NRP1-CendR mod: NRP-1/CendR interaction modulation. AID 602438. inhibition, % at 25 µM. O14786. actives 0.85% (n = 360,000). FAM-RPARPAR peptide binding to NRP-1, fluorescence polarization;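 active = inhibition or corrected inhibition above about 18%, plus a signal ratio from 0.5 to 1.5, limit read from the data, passing the limit was not always enough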
# CTSL1 counter: blocks F. hepatica cathepsin L1 in PFM18AAP counter-screen; recombinant F. hepatica cathepsin L1, Z-Leu-Arg-MCA fluorescence; inhibition, % at 5.96 µM; actives 0.49% (n = 300,000); AID 1906;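 active = inhibition above the mean of all tested compounds plus 3 SD, set per screening campaign, cut at about 17% in these data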;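 note: 0% = plate median of test compound wells and 100% = 1 µM Z-Phe-Ala-diazomethylketone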
# Numbers without * were called inactive; / = no result given. Hits are enriched below; roughly 3.3% of the tested compounds scored in any of these assays.
SMILES,HNF4A DNA FP,PHOSPHO1 block,TPT1 inh,Rpn11 inh,NRP1-CendR mod,CTSL1 counter
Cc1cccc(C(=O)n2c(=S)nc3ccccn32)c1,-1,85*,0,3,1,1
COc1cccc(NC(=O)Nc2c(C)n(C)n(-c3ccccc3)c2=O)c1,0,-1,-1,0,-2,-1
Cc1cccc(NC(=O)[C@H](NC(=O)[C@@H]2Cc3ccccc3CN2)c2ccccc2)c1,-3,48,1,-4,6,-5
CCOC(=O)C1C(=O)NC(C)C1c1ccccc1 (centres undefined),1,-4,-4,4,14,2
Cc1ccc(NC(=S)Nc2ccc(F)cc2)c(C)c1,-1,24,-3,0,5,-4
COc1ccc(NC(=O)CC2(CC(=O)N3CCOCC3)CCCC2)cc1Cl,-3,/,/,9,-1,/
CCCCC1=CC2=CC(=O)C(C)(OC(=O)CC)C(=O)C2=CN1Cc1ccc(OC)cc1 (centres undefined),-7,31,1,-8,35*,-4
CCOc1ccc(-c2csc(NNC3=NCCCCC3)n2)cc1,4,37,-1,10,2,-3
CC1(OC(=O)C2CCCC2)C(=O)C=C2C=C(c3ccsc3)N(Cc3ccco3)C=C2C1=O (centres undefined),-6,31,-2,-8,-8,22*
COc1ccc2c(c1)c1c(n2C(C)=O)C(OC(C)=O)=NCC1,0,14,1,-3,2,0
CC(C)[C@H](N)c1nnc(SCC(=O)c2ccc(Cl)cc2)o1,-1,82*,-3,-1,6,2
COc1ccc(CCNC(=O)c2ccc3nc(-c4ccco4)c(-c4ccco4)nc3c2)cc1OC,-42,70*,3,-12,-24,2
CCc1ccc(NC(=O)Nc2cccs2)cc1,1,74*,2,10,-9,-1
O=C(c1ccc2nc3ccccc3c(=O)n2c1)N1CCN(Cc2ccc3c(c2)OCO3)CC1,39*,8,2,12,1,0
CCCNC(=O)CS(=O)(=O)Cc1nc(-c2cccc(OC)c2)oc1C,-3,-2,1,0,-12,-3
COc1ccc(N2CCN(C(=O)CCCSc3nc4ccccc4[nH]3)CC2)cc1,0,-25,-9,7,-4,-1
COc1cccc(C2CC(c3ccccc3Cl)n3ncnc3N2)c1 (centres undefined),2,-6,1,-7,30*,1
COc1ccc(/C=C/C(=O)NCC(=O)N/N=C/c2ccc(OC)cc2)cc1,2,-5,-1,3,20*,0
NS(=O)(=O)c1ccc(NC(=O)COC(=O)c2ccc([N+](=O)[O-])s2)cc1,-3,-3,1,-7,-43,68*
O=C(C[C@H]1C/C=C\C[C@@H](Cc2ccc(F)cc2)C(=O)OC[C@@H]2CCCN2C1=O)NCCO,0,/,/,-4,-1,/
Nc1c(C(=O)Nc2ccccc2)sc2nc3c(c(-c4ccco4)c12)CCC3,8,87*,11,11,-40,1
N#C/C(=C\c1c(N(Cc2ccccc2)Cc2ccccc2)nc2ccccn2c1=O)C(N)=O,3,2,0,-6,-2,2
O=C1NC[C@H](CCCCN2C[C@H](Cc3ccccc3)N(CCc3ccc(O)cc3)C(=O)C2=O)N(CCc2ccc(O)cc2)C1=O,1,/,/,/,1,/
O=c1[nH]c(SCc2n[nH]c(=S)n2-c2ccccc2)nc2sc3c(c12)CCC3,1,85*,0,-2,-9,3
Cc1ccccc1S(=O)(=O)N1CCN(c2ccc3c(c2)C2CC3CCN2C(=O)OCc2ccccc2)CC1 (centres undefined),1,/,/,-2,16,/
SMILES,HNF4A DNA FP,PHOSPHO1 block,TPT1 inh,Rpn11 inh,NRP1-CendR mod,CTSL1 counter
CC(=O)c1c(C)n([O-])c2cc(C)ccc2[n+]1=O,-1,2,1,-1,-12,-2
CCCCCCC(=O)Nc1nc(C)c(-c2csc(Nc3ccc(Cl)cc3)n2)s1,6,72*,7,15,2,1
COc1ccc(-n2nnnc2SC(C)C(=O)NC2CCCC2)cc1 (centres undefined),1,/,/,0,20*,/
COc1ccc(N/C(N)=N/c2nc(C)cc(C)n2)c(OC)c1,4,32,1,8,30*,-1
Cc1ccc2c(=O)n3c(nc2c1)C(CC(C)C)NC(=O)c1cccnc1-3 (centres undefined),2,/,/,2,-6,/
COc1ccccc1NC(=O)CSc1nnc(CC(=O)Nc2ccccc2F)n1C,1,39,1,6,-4,3
COc1ccccc1Nc1cc2cc(Br)ccc2c(=O)[nH]1,4,/,8,3,-44,47*
